Reference: PubChem BioAssay AID1159580 (chemical genetic matrix, 2015)
Several values for one entry are separate records, joined by “and”; a condition that tells them apart may be missing. Identical values can stand only once. Out of some 5,500 compounds screened, about 2,000 (36%) were called active. Inconclusive results (about 18%) are left out. No stated cut-off is given here; in the data, active means normalized growth mostly below about 0.91 (no sharp cut-off); inconclusive means no clear call, values can overlap the other calls; inactive means mostly above about 0.92. This is one part of the list.

Assay: chemical genetic growth profiling, strain panel (AID 1159580);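 further: tested at 20 µM; growth read once vehicle control cultures reached saturation at 30 °C; 1 = growth at the plate median or of vehicle wells; lower values mean less growth of the strain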
Details: growth OD

Measured: normalized growth

CC(=O)N[C@@H]1[C@@H](C(O)[C@H](O)CO)O[C@](O)(C(=O)O)C[C@@H]1O (some centres not stated)
inactive: S. cerevisiae deletion strains, locus YAL013W, strain DEP1, hits give low values 1.01 | S. cerevisiae deletion strains, locus YBR021W, strain FUR4, hits give low values 1.02 | S. cerevisiae deletion strains, locus YBR229C, strain ROT2, hits give low values 1 | S. cerevisiae deletion strains, locus YCL029C, strain bik1, hits give low values 0.997 | S. cerevisiae deletion strains, locus YDL035C, strain GPR1, hits give low values 1.01 | S. cerevisiae deletion strains, locus YDL074C, strain BRE1, hits give low values 1.04 | S. cerevisiae deletion strains, locus YDL101C, strain DUN1, hits give low values 1.03 | S. cerevisiae deletion strains, locus YDL134C, strain PPH21, hits give low values 1 | S. cerevisiae deletion strains, locus YDL185W, strain tfp1, hits give low values 1.02 | S. cerevisiae deletion strains, locus YDL192W, strain arf1, hits give low values 0.999 | S. cerevisiae deletion strains, locus YDR101C, strain arx1, hits give low values 1 | S. cerevisiae deletion strains, locus YDR150W, strain NUM1, hits give low values 1 | S. cerevisiae deletion strains, locus YDR162C, strain NBP2, hits give low values 1.02 | S. cerevisiae deletion strains, locus YDR318W, strain mcm21, hits give low values 1.01 | S. cerevisiae deletion strains, locus YDR388W, hits give low values 1.01 | S. cerevisiae deletion strains, locus YDR502C, strain sam2, hits give low values 0.998 | S. cerevisiae deletion strains, locus YEL061C, strain CIN8, hits give low values 1 | S. cerevisiae deletion strains, locus YER110C, hits give low values 1 | S. cerevisiae deletion strains, locus YER155C, strain BEM2, hits give low values 1 | S. cerevisiae deletion strains, locus YER167W, strain BCK2, hits give low values 1 | S. cerevisiae deletion strains, locus YGL078C, strain dbp3, hits give low values 0.982 | S. cerevisiae deletion strains, locus YGL086W, strain mad1, hits give low values 1 | S. cerevisiae deletion strains, locus YGL248W, strain PDE1, hits give low values 1.01 | S. cerevisiae deletion strains, locus YGR078C, strain PAC10, hits give low values 1.03 | S. cerevisiae deletion strains, locus YGR135W, strain pre9, hits give low values 1.01 | S. cerevisiae deletion strains, locus YGR229C, strain SMI1, hits give low values 1.02 | S. cerevisiae deletion strains, locus YGR252W, strain gcn5, hits give low values 0.958 | S. cerevisiae deletion strains, locus YHR030C, strain SLT2, hits give low values 0.998 and 1.01 | S. cerevisiae deletion strains, locus YHR079C, strain IRE1 (second series), hits give low values 1.01 | S. cerevisiae deletion strains, locus YHR079C, strain IRE1, hits give low values 1 | S. cerevisiae deletion strains, locus YHR094C, strain hxt1, hits give low values 1.01 | S. cerevisiae deletion strains, locus YHR129C, strain ARP1, hits give low values 1.02 | S. cerevisiae deletion strains, locus YHR200W, strain rpn10, hits give low values 1.01 | S. cerevisiae deletion strains, locus YIL066C, strain RNR3, hits give low values 1.02 | S. cerevisiae deletion strains, locus YIL073C, strain SPO22, hits give low values 1.02 | S. cerevisiae deletion strains, locus YIL125W, strain kgd1, hits give low values 0.993 | S. cerevisiae deletion strains, locus YIR030C, strain dcg1, hits give low values 0.999 | S. cerevisiae deletion strains, locus YJL095W, strain BCK1, hits give low values 1.06 and 0.995 | S. cerevisiae deletion strains, locus YJL134W, strain LCB3, hits give low values 1.01 | S. cerevisiae deletion strains, locus YJL168C, strain set2, hits give low values 1.01 | S. cerevisiae deletion strains, locus YJL187C, strain SWE1 (second series), hits give low values 1.04 | S. cerevisiae deletion strains, locus YJR043C, strain POL32, hits give low values 1.04 | S. cerevisiae deletion strains, locus YJR066W, strain TOR1, hits give low values 0.916 | S. cerevisiae deletion strains, locus YJR075W, strain HOC1, hits give low values 1.02 | S. cerevisiae deletion strains, locus YKL009W, strain mrt4, hits give low values 1.02 | S. cerevisiae deletion strains, locus YKL068W, hits give low values 0.998 | S. cerevisiae deletion strains, locus YKL085W, strain MDH1 (second series), hits give low values 1 | S. cerevisiae deletion strains, locus YKL085W, strain MDH1, hits give low values 1 | S. cerevisiae deletion strains, locus YKL190W, strain CNB1, hits give low values 1.01 | S. cerevisiae deletion strains, locus YKR001C, strain vps1, hits give low values 1.01 | S. cerevisiae deletion strains, locus YLR039C, strain RIC1, hits give low values 1.02 | S. cerevisiae deletion strains, locus YLR058C, strain SHM2, hits give low values 1.01 | S. cerevisiae deletion strains, locus YLR102C, strain apc9, hits give low values 1.01 | S. cerevisiae deletion strains, locus YLR113W, strain HOG1, hits give low values 1.05 | S. cerevisiae deletion strains, locus YLR262C, strain YPT6, hits give low values 1.03 | S. cerevisiae deletion strains, locus YLR268W, strain sec22, hits give low values 1.07 | S. cerevisiae deletion strains, locus YLR330W, strain CHS5, hits give low values 1 | S. cerevisiae deletion strains, locus YLR342W, strain FKS1 (second series), hits give low values 1.02 | S. cerevisiae deletion strains, locus YLR371W, strain rom2, hits give low values 1.01 | S. cerevisiae deletion strains, locus YLR418C, strain cdc73, hits give low values 1.01 | S. cerevisiae deletion strains, locus YML016C, strain PPZ1, hits give low values 1.01 | S. cerevisiae deletion strains, locus YML032C, strain rad52, hits give low values 1.05 | S. cerevisiae deletion strains, locus YML124C, strain tub3, hits give low values 0.997 | S. cerevisiae deletion strains, locus YMR078C, strain ctf18, hits give low values 1.01 | S. cerevisiae deletion strains, locus YMR223W, strain ubp8, hits give low values 0.975 | S. cerevisiae deletion strains, locus YMR263W, strain SAP30, hits give low values 1.02 | S. cerevisiae deletion strains, locus YMR307W, strain GAS1, hits give low values 1.01 | S. cerevisiae deletion strains, locus YNL067W, strain RPL9B, hits give low values 1.05 | S. cerevisiae deletion strains, locus YNL128W, strain TEP1, hits give low values 1.03 | S. cerevisiae deletion strains, locus YNL153C, strain GIM3, hits give low values 1.04 | S. cerevisiae deletion strains, locus YNL183C, strain NPR1, hits give low values 0.913 | S. cerevisiae deletion strains, locus YNL233W, strain BNI4, hits give low values 1.03 | S. cerevisiae deletion strains, locus YNL250W, strain rad50, hits give low values 0.999 | S. cerevisiae deletion strains, locus YNL271C, strain bni1, hits give low values 1.01 | S. cerevisiae deletion strains, locus YNL298W, strain CLA4, hits give low values 0.994 | S. cerevisiae deletion strains, locus YNL307C, strain MCK1, hits give low values 1 | S. cerevisiae deletion strains, locus YNL322C, strain KRE1, hits give low values 1 | S. cerevisiae deletion strains, locus YNR052C, strain pop2, hits give low values 1.01 | S. cerevisiae deletion strains, locus YOL006C, strain TOP1, hits give low values 1.15 | S. cerevisiae deletion strains, locus YOL012C, strain htz1 1.02 | S. cerevisiae deletion strains, locus YOL147C, strain pex11, hits give low values 1 | S. cerevisiae deletion strains, locus YOR061W, strain CKA2, hits give low values 1.01 | S. cerevisiae deletion strains, locus YOR069W, strain VPS5, hits give low values 1.01 | S. cerevisiae deletion strains, locus YOR136W, strain idh2, hits give low values 0.986 | S. cerevisiae deletion strains, locus YOR144C, strain elg1, hits give low values 0.994 | S. cerevisiae deletion strains, locus YOR184W, strain ser1, hits give low values 0.994 | S. cerevisiae deletion strains, locus YOR231W, strain MKK1, hits give low values 0.996 | S. cerevisiae deletion strains, locus YOR316C, strain cot1, hits give low values 1.01 | S. cerevisiae deletion strains, locus YPL055C, strain LGE1, hits give low values 1.02 | S. cerevisiae deletion strains, locus YPL241C, strain CIN2, hits give low values 1.01 | S. cerevisiae deletion strains, locus YPL256C, strain CLN2, hits give low values 0.99 | S. cerevisiae deletion strains, locus YPR119W, strain clb2, hits give low values 1 | S. cerevisiae deletion strains, locus YPR141C, strain kar3, hits give low values 0.999 | S. cerevisiae deletion strains, locus YPR163C, strain tif3, hits give low values 1.01 | S. cerevisiae deletion strains, locus YPR167C, strain met16, hits give low values 1 | S. cerevisiae deletion strains, strain wtn01, hits give low values 1.01 | S. cerevisiae strains, strain wild type, hits give low values 1.01
